Experimental data taken from PubChem BioAssay (NCI).
Compounds without any hit were thinned out: in the full panel of roughly 83,000, 20% have a hit.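 In brief: 96-well plates, 48 h treatment, single concentration, percent growth endpoint.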

Experiments:
Experiment in all cases: NCI-60 one-dose screen, 48 h (100 = growth as untreated, 0 = no growth, -100 = all killed)
Conditions in all cases: 10 µM; active = growth percent below 10; inactive = the rest
NCI-H23 lung = tested on: NCI-H23 lung
NCI-H226 lung = tested on: NCI-H226 lung
NCI-H322M lung = tested on: NCI-H322M lung
HOP-62 NSCLC = tested on: HOP-62 NSCLC
NCI-H460 lung = tested on: NCI-H460 lung
HOP-92 NSCLC = tested on: HOP-92 NSCLC
NCI-H522 lung = tested on: NCI-H522 lung
A549/ATCC NSCLC = tested on: A549/ATCC NSCLC
786-0 renal = tested on: 786-0 renal
COLO 205 colon = tested on: COLO 205 colon
DU-145 prostate = tested on: DU-145 prostate
K-562 leukemia = tested on: K-562 leukemia
MALME-3M melanoma = tested on: MALME-3M melanoma
MDA-MB-231 breast = tested on: MDA-MB-231 breast
RXF 393 renal = tested on: RXF 393 renal
SF-268 CNS = tested on: SF-268 CNS
SF-295 CNS = tested on: SF-295 CNS
SF-539 CNS = tested on: SF-539 CNS
UACC-257 melanoma = tested on: UACC-257 melanoma
M14 melanoma = tested on: M14 melanoma

Measured: growth

CCOC(=O)/C(=C/c1ccc(OC)cc1)N(CC)CC
inactive: NCI-H23 lung 96.3% | NCI-H226 lung 97% | NCI-H322M lung 105% | HOP-62 NSCLC 103% | NCI-H460 lung 103% | HOP-92 NSCLC 81.4% | NCI-H522 lung 94.1% | A549/ATCC NSCLC 101% | 786-0 renal 103% | COLO 205 colon 115% | DU-145 prostate 102% | K-562 leukemia 102% | MALME-3M melanoma 108% | MDA-MB-231 breast 107% | RXF 393 renal 107% | SF-268 CNS 100% | SF-295 CNS 101% | SF-539 CNS 108% | UACC-257 melanoma 103% | M14 melanoma 107%

Cc1cc(NC(=O)CSCC(=O)O)no1
inactive: NCI-H23 lung 102% | NCI-H226 lung 110% | NCI-H322M lung 96.7% | HOP-62 NSCLC 96.3% | NCI-H460 lung 110% | HOP-92 NSCLC 107% | NCI-H522 lung 101% | A549/ATCC NSCLC 97.2% | 786-0 renal 103% | COLO 205 colon 110% | DU-145 prostate 112% | K-562 leukemia 117% | MALME-3M melanoma 96.8% | RXF 393 renal 103% | SF-268 CNS 114% | SF-295 CNS 94.2% | SF-539 CNS 96.4% | UACC-257 melanoma 95.4% | M14 melanoma 99.6%

O=C1NC(=O)C2C(=O)NC(=O)C1C21CCc2ccccc21 (stereo not drawn)
inactive: NCI-H23 lung 91.8% | NCI-H226 lung 87.7% | NCI-H322M lung 106% | HOP-62 NSCLC 94.3% | NCI-H460 lung 115% | HOP-92 NSCLC 89.5% | NCI-H522 lung 97.4% | A549/ATCC NSCLC 103% | 786-0 renal 101% | COLO 205 colon 125% | DU-145 prostate 115% | K-562 leukemia 98.2% | MALME-3M melanoma 102% | RXF 393 renal 99.3% | SF-268 CNS 111% | SF-295 CNS 102% | SF-539 CNS 93.7% | UACC-257 melanoma 107% | M14 melanoma 103%

COc1ccccc1C1OC2=Nc3cc(C)c(C)cc3NC2C1=O (stereo not drawn)
inactive: NCI-H23 lung 79% | NCI-H226 lung 21.7% | NCI-H322M lung 80.3% | HOP-62 NSCLC 47.9% | NCI-H460 lung 14.1% | HOP-92 NSCLC 67.7% | NCI-H522 lung 91% | A549/ATCC NSCLC 67.6% | 786-0 renal 14% | COLO 205 colon 79.1% | DU-145 prostate 88% | K-562 leukemia 97.7% | MALME-3M melanoma 80.2% | RXF 393 renal 78.3% | SF-295 CNS 74.8% | SF-539 CNS 91% | UACC-257 melanoma 104% | M14 melanoma 84.2%

O=[N+]([O-])c1ccc(-c2noc(-c3cccs3)n2)cc1
inactive: NCI-H23 lung 82.1% | NCI-H226 lung 86.3% | NCI-H322M lung 81.4% | HOP-62 NSCLC 87.6% | NCI-H460 lung 82.7% | HOP-92 NSCLC 91.8% | NCI-H522 lung 81.7% | A549/ATCC NSCLC 81.3% | 786-0 renal 76.1% | COLO 205 colon 111% | DU-145 prostate 89.3% | K-562 leukemia 93.7% | MALME-3M melanoma 91.7% | RXF 393 renal 92% | SF-268 CNS 101% | SF-295 CNS 72.9% | SF-539 CNS 81.3% | UACC-257 melanoma 100% | M14 melanoma 91.7%

CC(=O)Cc1cc(-c2cc(CC(C)=O)[nH]n2)n[nH]1
inactive: NCI-H23 lung 102% | NCI-H226 lung 99.3% | NCI-H322M lung 96.2% | HOP-62 NSCLC 95.1% | NCI-H460 lung 105% | HOP-92 NSCLC 104% | NCI-H522 lung 95.8% | A549/ATCC NSCLC 102% | 786-0 renal 103% | COLO 205 colon 110% | DU-145 prostate 107% | K-562 leukemia 99.5% | MALME-3M melanoma 94.6% | RXF 393 renal 103% | SF-268 CNS 98.5% | SF-295 CNS 94.7% | SF-539 CNS 98% | UACC-257 melanoma 93% | M14 melanoma 99.5%

CC1(O)OC(COc2ccc(Cl)cc2)COC1O (stereo not drawn)
inactive: NCI-H23 lung 102% | NCI-H226 lung 102% | NCI-H322M lung 104% | HOP-62 NSCLC 106% | NCI-H460 lung 106% | HOP-92 NSCLC 105% | NCI-H522 lung 104% | A549/ATCC NSCLC 106% | 786-0 renal 105% | COLO 205 colon 126% | DU-145 prostate 108% | K-562 leukemia 104% | MALME-3M melanoma 99.2% | RXF 393 renal 107% | SF-268 CNS 104% | SF-295 CNS 103% | SF-539 CNS 97.3% | UACC-257 melanoma 95.7% | M14 melanoma 109%

O=C(CN1CCNCC1)N1CCOCC1
inactive: NCI-H23 lung 93.3% | NCI-H226 lung 116% | NCI-H322M lung 106% | HOP-62 NSCLC 103% | NCI-H460 lung 117% | HOP-92 NSCLC 103% | NCI-H522 lung 111% | A549/ATCC NSCLC 95.4% | 786-0 renal 101% | COLO 205 colon 110% | DU-145 prostate 130% | K-562 leukemia 97.5% | MALME-3M melanoma 96.3% | MDA-MB-231 breast 110% | RXF 393 renal 123% | SF-268 CNS 110% | SF-295 CNS 102% | SF-539 CNS 99.5% | UACC-257 melanoma 109% | M14 melanoma 103%
